From PubChem BioAssay
HEK293 viab = reduces viability of HEK-293 SNCA reporter cells. HEK-293-SNCA-luc viability, GF-AFC fluorescence, 24 h. Potency, µM (top dose mostly 57.1 µM), inactives show at the highest dose activity change, negative = cytotoxicity, actives largely listed as cytotoxic. 150,000 tested, 0.12% active;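 also: potency is read from the fitted curve at half-maximal effect; 0% = DMSO-treated cells and -100% = medium-only wells without cells; nearly all actives have a fitted effect of over 30% in size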
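Cytotoxicity counterscreen: after 24 h compound treatment of genome-edited SNCA-luciferase HEK-293 cells, live-cell protease substrate GF-AFC read by fluorescence after 30 min; activity scaled between DMSO (0%) and medium-only (-100%), curves Hill-fitted.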
IP6K1 inh = blocks human inositol hexakisphosphate kinase 1. Q92551. IP6K1 kinase, ADP-Glo luminescence, 2 h; active compounds read low. activity change, % (series mostly up to about 58 µM). 140,000 tested, 0.81% active; in the data active = activity change below about -25%; also: % is scaled to controls: 0 for no effect and ±100 for the full control effect
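ADP-Glo luminescence measures ADP made by human IP6K1 during a 2 h RT reaction with ATP/IP6 (mix at 1.3 mM/130 uM); top library doses 57.5 and 19.1 uM final.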
SNCA expr inhib = SNCA gene expression inhibition; HEK-293 SNCA-luciferase knock-in, luminescence, 24 h; Potency, µM (titrated, usually from 57.2 µM), inactives show at the top dose activity change, negative = inhibition, most hits filed as inhibitors; 140,000 tested, 0.17% active;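 also: potency is read from the fitted curve at half-maximal effect; plate controls were DMSO cells for no effect and cell-free wells for full effect; nearly all actives have a fitted effect of over 45% in size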
KDM5B inh = blocks human KDM5B histone demethylase activity | KDM5B demethylase, FDH-coupled NADH fluorescence (FDH is formaldehyde dehydrogenase) | Potency, µM (doses to about 57.7 µM), usual class: inhibitors | 220,000 tested, 2.6% active; also: potency is read from the fitted curve at half-maximal effect; 0% is about no effect; nearly all actives have a fitted effect of over 70% in size
Target sequence (Q9UGL1 whole entry, looked up): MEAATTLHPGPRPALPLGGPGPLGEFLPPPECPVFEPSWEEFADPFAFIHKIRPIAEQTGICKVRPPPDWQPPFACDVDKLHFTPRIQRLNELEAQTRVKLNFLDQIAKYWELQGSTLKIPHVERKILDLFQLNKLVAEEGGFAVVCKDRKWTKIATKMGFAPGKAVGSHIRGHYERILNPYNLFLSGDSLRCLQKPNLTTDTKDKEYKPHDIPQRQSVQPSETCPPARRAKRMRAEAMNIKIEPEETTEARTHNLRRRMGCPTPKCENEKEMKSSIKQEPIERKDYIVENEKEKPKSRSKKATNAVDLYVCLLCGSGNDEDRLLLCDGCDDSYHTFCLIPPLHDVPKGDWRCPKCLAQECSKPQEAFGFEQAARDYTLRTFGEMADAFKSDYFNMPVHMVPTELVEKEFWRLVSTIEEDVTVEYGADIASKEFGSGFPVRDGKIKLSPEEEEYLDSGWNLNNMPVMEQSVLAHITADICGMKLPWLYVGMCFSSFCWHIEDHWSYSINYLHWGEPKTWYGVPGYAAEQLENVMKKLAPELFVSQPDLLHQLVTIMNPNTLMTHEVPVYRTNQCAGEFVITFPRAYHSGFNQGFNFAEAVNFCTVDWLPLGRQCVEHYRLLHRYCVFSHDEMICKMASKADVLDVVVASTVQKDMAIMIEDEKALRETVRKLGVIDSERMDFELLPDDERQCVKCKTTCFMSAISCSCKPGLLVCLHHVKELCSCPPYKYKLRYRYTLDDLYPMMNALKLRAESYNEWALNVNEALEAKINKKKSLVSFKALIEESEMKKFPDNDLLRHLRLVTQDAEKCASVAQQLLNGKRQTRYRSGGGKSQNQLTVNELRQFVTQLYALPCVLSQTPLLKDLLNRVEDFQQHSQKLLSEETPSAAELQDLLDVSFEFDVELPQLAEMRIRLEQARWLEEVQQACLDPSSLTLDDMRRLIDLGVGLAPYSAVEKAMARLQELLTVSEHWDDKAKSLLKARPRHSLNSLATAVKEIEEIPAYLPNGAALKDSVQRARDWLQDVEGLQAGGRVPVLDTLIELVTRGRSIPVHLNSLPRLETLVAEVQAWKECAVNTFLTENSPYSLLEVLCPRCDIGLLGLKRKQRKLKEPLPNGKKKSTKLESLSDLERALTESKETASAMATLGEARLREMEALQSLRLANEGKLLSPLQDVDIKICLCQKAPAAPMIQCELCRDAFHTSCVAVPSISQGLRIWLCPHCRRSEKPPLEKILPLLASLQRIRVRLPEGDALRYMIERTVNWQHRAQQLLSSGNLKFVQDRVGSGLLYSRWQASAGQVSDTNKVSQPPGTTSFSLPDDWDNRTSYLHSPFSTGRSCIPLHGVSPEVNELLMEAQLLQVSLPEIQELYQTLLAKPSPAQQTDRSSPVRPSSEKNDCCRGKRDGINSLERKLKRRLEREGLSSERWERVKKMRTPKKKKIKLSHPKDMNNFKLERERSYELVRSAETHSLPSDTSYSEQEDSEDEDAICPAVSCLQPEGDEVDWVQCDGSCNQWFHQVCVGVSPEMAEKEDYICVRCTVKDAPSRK
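Coupled FDH/NAD⁺ fluorescence readout. KDM5BΔAP 200 nM final; compound titration, 10 min RT preincubation; substrate mix 12.5 µM H3K4me3, 25 µM 2-OG, 50 µM Fe(II), 100 µM ascorbate, 0.25 mM NAD⁺, 0.25 U/mL FDH; ΔRFU over 30 min.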
* = called active by the depositor; i = inactive; ? = inconclusive; / = no result given; ! = not confirmed by another sample; [ ] = remark or other dose. An excerpt weighted towards active compounds, which were near 3% of everything screened. Unless noted, calls follow the shape of the dose curve; as a rule, active = well fitted curve in the direction sought with a large enough effect; inconclusive = small, poorly fitted or top-dose-only effect, or another doubt; inactive = no such curve, though single readings can be large; an effect the other way counts as inactive or inconclusive.

SMILES | HEK293 viab | IP6K1 inh | SNCA expr inhib | KDM5B inh
Oc1[nH]c2ccccc2c1N=Nc1ccccc1 | / | / | / | i
CN(Cc1ccccc1)C(=O)C1(C)CCCc2cnc(N(C)C)nc21 (stereo not drawn) | -3.5%[87.6 µM] | -3.1 | -9.5%[87.6 µM] | 31.6µM*
OC(CNc1nccc(-c2cccnc2)n1)COc1ccc(Cl)cc1 (stereo not drawn) | 7.4% | -5.0 | -9.1% | ?
COc1ccc(NC(=O)Cn2cccc2-c2nc(-c3ccccc3)no2)cc1 | -8.1% | 6.5 | 8.1% | i
Cc1ccc2oc(C(=O)NC3CC(=O)N(C(C)C)C3)c(C)c2c1 (stereo not drawn) | -4.9% | 10.7 | 26.8% | 25.1µM*
O=C(NCc1ccc(F)c(F)c1)c1cn2cc(-c3ccc(C(F)(F)F)cc3)sc2n1 | 7.4%[87.6 µM] | 2.0 | -19.2%[87.6 µM] | /
O=C(O)CCCC(=O)N[C@H]1CO[C@H]2[C@@H]1OC[C@@H]2Nc1nccc(-c2cccc(F)c2)n1 | 1.2%[87.6 µM] | -8.8 | -5.4%[87.6 µM] | 35.5µM*
O=C(NC1CC1)c1ccc2nnc(-c3ccc(Cl)cc3)n2c1 | -0.5% | -2.7 | 0.8% | 50.1µM*
O=C(CC(Nc1cc(C(F)(F)F)ccc1Cl)C(=O)O)c1ccccc1 (stereo not drawn) | / | / | / | i
CN1CCOc2c(C(=O)NCc3cnn(C)c3)cc(-c3cccnc3)cc21 | -11.9%[87.6 µM] | -7.1 | -15.4%[87.6 µM] | i
COc1cccc(-c2cccc(CCOc3cnc4c(ccn4CC(=O)O)c3)c2)c1 | -9.5%[87.6 µM] | 7.4 | -12.2%[87.6 µM] | 31.6µM*
Cc1ccc(-n2nnc(C(=O)Nc3nccs3)c2C(C)C)cc1 | / | / | / | i
Cn1ccc2c(-c3cc(NCCO)nc(N)n3)ccnc21 | 5.3% | 38.1 | 112.2% | 28.2µM*
Cc1ccc(CNC(=O)c2cc(NC(=O)C(C)C)cc3nc(C)ccc23)cc1 | 8.1% | 11.7 | 3.1% | ?
N#Cc1cccnc1-c1ccc(C(=O)N2CCC(NC(=O)c3ccccc3F)CC2)cc1 | 6.9%[12.5 µM] | -3.6 | -6.4% | /
COc1ccc(OC2CCN(C(C)=O)CC2)c(C(=O)NC(C)Cc2cccs2)c1 (stereo not drawn) | 0.1% | 6.1 | -15.5% | 28.2µM*
c1cnc2nc(C3CCCN3)[nH]c2c1 (stereo not drawn) | -5.9%[87.6 µM] | 21.9 | 11.1%[87.6 µM] | 12.6µM*!
Cc1occc1C(=O)N[C@@H]1CN(c2ncccn2)C[C@H]1CO | 12.6% | 2.0 | -25.8% | ?
CCn1nccc1C(=O)N1CCc2nc3cc(-c4ccccc4Cl)[nH]n3c(=O)c2C1 | 0.9% | 0.0 | ? | ?
COc1ccc(-c2cccc(C(=O)N3CCC(NC(=O)c4ccccc4OC)CC3)c2)nn1 | / | -3.6 | / | /
CCN1CCN(CCNC(=O)c2cn3ccnc(-c4ccc(OC)cc4)c3n2)CC1 | -0.4% | 21.4 | 21.4% | 28.2µM*
COCCN1Cc2ccc(NCc3ccccc3)nc2C(C)(C(=O)Nc2ccn(C)n2)C1 (stereo not drawn) | 5.5%[87.6 µM] | 6.0 | ? | 35.5µM*
CCc1cnc(N2CCC(COc3ccc4c(cnn4CC[S+](C)(=O)[O-])c3)CC2)nc1 | -1.0% | -11.8 | -29.2% | 31.6µM*
CCn1c(C2CCCN(Cc3c(C(=O)O)[nH]c4ccc(C)cc34)C2)n[nH]c1=O (stereo not drawn) | 8.4% | 16.3 | 9.4% | 28.2µM*
COC(=O)CNC(=O)c1nc(-c2ccc(Cl)cc2Cl)c2cnccn12 | 1.7% | -14.4 | -17.9% | 79.4µM*
SMILES | HEK293 viab | IP6K1 inh | SNCA expr inhib | KDM5B inh
O=C(O)CCC(=O)N[C@H]1CO[C@H]2[C@@H]1OC[C@@H]2Nc1nccc(-c2cccc(F)c2)n1 | 1.2%[87.6 µM] | -3.3 | 10.5%[87.6 µM] | 31.6µM*
Cc1cccc(CNC(=O)c2c(C)noc2-c2ccc3c(c2)OCO3)c1 | 5.7% | -1.2 | -1.9% | 31.6µM*
O=c1ncn(CC2CC2)c2ccc(-c3ccc4c(c3)OCO4)nc12 | 2.9%[87.6 µM] | 0.1 | 106.3%[87.6 µM] | i
CCC(C)NC(=O)CNC(=O)c1ccc(-c2cccc(C(F)(F)F)c2)cc1 (stereo not drawn) | -19.5%[12.5 µM] | -4.7 | -12.5% | /
COc1ccc(Nc2ccnc(N3CCC(C(=O)N4CCC(c5ccccc5)CC4)CC3)n2)cc1 | -4.5%[12.5 µM] | -1.0 | -5.0% | /
O=C1c2ccccc2C(=O)c2c(Nc3ccc(CCO)cc3)ccc(O)c21 | / | / | / | i
COc1ccc(-c2ccc3nnc(CNC(=O)c4cc(F)ccc4F)n3n2)cc1 | 4.3% | 15.3 | 2.8% | 28.2µM*
Cc1cccc(-c2nc3cc(NC(=O)c4ccccc4F)ccc3o2)c1 | / | / | / | i
